The campaign covered roughly 2,400 compounds. About 700 (29%) were called active.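 Rule for the calls: active = inhibition of at least 50%; inactive = the rest.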 Only a sample is shown.
The compounds below were run against G-protein coupled receptor 183 (Homo sapiens) (UniProt P32249) (assay: repeat testing of EBI2 arrestin blockers – cell-based, single concentration, luminescence, 7a,25-OHC stimulation, confirmation (AID 651997)). Settings: EBI2 beta-arrestin luminescence, 7a,25-OHC antagonism; at 5 µM; stronger effect = higher value.
Chain of G-protein coupled receptor 183 (Homo sapiens) (P32249 whole entry, looked up): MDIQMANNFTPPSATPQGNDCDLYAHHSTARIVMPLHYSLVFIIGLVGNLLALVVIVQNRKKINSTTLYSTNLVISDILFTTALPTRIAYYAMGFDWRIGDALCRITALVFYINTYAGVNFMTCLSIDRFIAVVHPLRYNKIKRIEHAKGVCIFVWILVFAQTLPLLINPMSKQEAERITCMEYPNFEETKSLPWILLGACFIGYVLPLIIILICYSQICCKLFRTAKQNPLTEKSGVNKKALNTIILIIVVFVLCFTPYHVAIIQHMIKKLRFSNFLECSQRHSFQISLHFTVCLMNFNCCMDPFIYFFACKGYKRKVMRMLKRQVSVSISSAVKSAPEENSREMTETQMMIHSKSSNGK

Compound | inhibition
Cc1ccc(CSCCNC(=O)CN(c2ccc(F)cc2)S(C)(=O)=O)cc1 | 23.3% (inactive)
Cc1cc(OCCOc2cccc3cccnc23)c(C)cc1Cl | 38.3% (inactive)
O=C(CSc1ccccc1)Nc1cc(Cl)ccc1Oc1ccccc1 | 45% (inactive)
CN(Cc1ccc(F)cc1)C(=O)COc1ccc2ccccc2c1 | 84% (active)
O=C(c1cc(=O)c2ccccc2o1)N1CCN(c2ccccc2)CC1 | 20.1% (inactive)
CCC(C)(C)NC(=O)c1cc([N+](=O)[O-])ccc1N1CCCCC1 | 42.4% (inactive)
Cc1ccc(SCC(=O)N2CCN(c3ccc(F)cc3)CC2)cc1 | 33.8% (inactive)
COc1ccc(NC(=O)N2CCC(Cc3ccccc3)CC2)cc1 | 55% (active)
COc1ccccc1CCNC(=O)C1CCN(C(=O)/C=C/c2ccccc2)CC1 | 64.2% (active)
O=C(CC(c1ccccc1)c1ccccc1)NCC(O)c1ccc([N+](=O)[O-])cc1 (stereo not given) | 32.1% (inactive)
CCC(c1nnc(SCC(=O)NNC(=O)c2ccccc2)n1Cc1ccccc1)N(C)C (stereo not given) | 35.9% (inactive)
Cc1ccc(-c2nn(-c3ccccc3)cc2/C=C/C(=O)Nc2cccc(S(N)(=O)=O)c2)cc1 | 25.3% (inactive)
Cc1ccc(S(=O)(=O)N2CCN(C(=O)CSc3cc(C)ccc3C)CC2)c(C)c1 | 33.4% (inactive)
CCOC(=O)N1CCN(C(=O)COc2ccc(Br)cc2)CC1 | 75.6% (active)
Cc1cc(C)cc(Oc2nc3c(C)cccn3c(=O)c2/C=C(\C#N)C(=O)NC2CCS(=O)(=O)C2)c1 (stereo not given) | 44.9% (inactive)
COc1ccc(-c2cc(C3CCN(c4ncccc4[N+](=O)[O-])CC3)[nH]n2)cc1 | 32.3% (inactive)
O=C(c1cc2ccccc2o1)N1CCN(S(=O)(=O)c2ccc(Cl)s2)CC1 | 70.7% (active)
Cc1nc2ccc(C(=O)N3CCN(c4ccccc4)CC3)cc2s1 | 40.5% (inactive)
CC(=O)/C(=N\Nc1ccc(Cl)cc1Cl)Sc1cccc2cccnc12 | 43.2% (inactive)
COc1ccc(C(=O)/C=C/c2ccc(OC3CSC3)cc2)cc1 | 25.8% (inactive)

From PubChem BioAssay AID651997 (Sanford-Burnham Center for Chemical Genomics, 2013)
